Laboratory results reported in the supplement of paper PMC10646978.
± gives the standard deviation.

Tests used:
Conditions in all cases: modulator concentration 10 µM
[1] = tested on: RAW-Dual (murine macrophage reporter line); test: NF-kB reporter (SEAP) activity fold change vs agonist alone; higher = enhanced NF-kB activity
Outline: (§1)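 Overnight stimulation with a PRR agonist followed pre-incubation for 1 hour at 37 °C with compound at 10 μM final. This was done in RAW-Dual murine macrophage reporter cells seeded at 50 000 per well in 384-well plates. NF-κB (SEAP, QUANTI-Blue absorbance at 620 nm) and IRF (Lucia luciferase, QUANTI-Luc luminescence) were read from the supernatant. Each reporter's fold change relative to the mean agonist-only control on the same plate was averaged over replicate plates.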

[2] = tested on: RAW-Dual (murine macrophage reporter line); test: IRF reporter (Lucia luciferase) activity fold change vs agonist alone; higher = enhanced IRF activity
Outline: as §1

[3] = tested on: RAW-Dual (murine macrophage reporter line); test: viability score (confluency relative to resting cells, overnight) (fraction); higher = more viable, active = viable (0.7 or more)
Outline: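 RAW-Dual macrophages in 384-well plates were exposed overnight to compound at 10 μM final. Confluency was imaged with IncuCyte, and two confluency masks were generated with IncuCyte software over all imaged wells. The viability score is confluency expressed relative to resting cells. Compounds were called viable if both masks exceeded 70% of resting cells.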

[4] = agonist: CpG ODN 1826 0.5 ug/mL

Q: Which results are given for `COc1ccc(N2C(=O)C(=Cc3ccc([N+](=O)[O-])s3)SC2=S)cc1`?
A: NF-kB reporter [1, 4]: 0.879 ± 0.17; NF-kB reporter ([1]; agonist: LPS 0.1 ug/mL): 1.55 ± 0.14; NF-kB reporter ([1]; agonist: MPLA […]): 1.71 ± 0.16; IRF reporter ([2]; agonist: 3'3'-cGAMP 10 ug/mL): 0.439 ± 0.012; IRF reporter ([2]; agonist: LPS 0.1 ug/mL): 1.25 ± 0.23; IRF reporter ([2]; agonist: MPLA […]): 1.2 ± 0.26; viability score [3]: 0.9 (active)

Q: How did the NF-kB reporter [1, 4] turn out when `Cc1ccc(NC(=O)C(C#N)=Cc2ccc(-c3cccc([N+](=O)[O-])c3)o2)cc1` was run?
A: 1.07 ± 0.084

Q: And the NF-kB reporter ([1]; agonist: LPS 0.1 ug/mL)?
A: 1.06 ± 0.094

Q: And the NF-kB reporter ([1]; agonist: MPLA […])?
A: 0.904 ± 0.054

Q: And the IRF reporter ([2]; agonist: 3'3'-cGAMP 10 ug/mL)?
A: 1 ± 0.076

Q: And the IRF reporter ([2]; agonist: LPS 0.1 ug/mL)?
A: 1.46 ± 0.1

Q: And the IRF reporter ([2]; agonist: MPLA […])?
A: 1.18 ± 0.14

Q: And the viability score [3]?
A: 1.01 (active)

Q: Which NF-kB reporter [1, 4] does the source give for `Cc1cc(OCC(=O)NNC(=O)COc2ccc(Br)cc2Br)cc(C)c1Cl` here?
A: 0.961 ± 0.098

Q: What about the NF-kB reporter ([1]; agonist: LPS 0.1 ug/mL) of the same compound?
A: 0.857 ± 0.13

Q: And the NF-kB reporter ([1]; agonist: MPLA […])?
A: 0.985 ± 0.036

Q: What about the IRF reporter ([2]; agonist: 3'3'-cGAMP 10 ug/mL) of the same compound?
A: 0.895 ± 0.15

Q: What about the IRF reporter ([2]; agonist: LPS 0.1 ug/mL) of the same compound?
A: 0.987 ± 0.051

Q: What about the IRF reporter ([2]; agonist: MPLA […]) of the same compound?
A: 0.98 ± 0.086

Q: What about the viability score [3] of the same compound?
A: 0.945 (active)

Q: `Brc1ccc(-c2cc(-c3ccccc3)nc(N3CCOCC3)n2)cc1` was tested. Which NF-kB reporter [1, 4] did it give?
A: 0.81 ± 0.087

Q: What about the NF-kB reporter ([1]; agonist: LPS 0.1 ug/mL) of the same compound?
A: 0.995 ± 0.11

Q: What about the NF-kB reporter ([1]; agonist: MPLA […]) of the same compound?
A: 1.12 ± 0.13

Q: What about the IRF reporter ([2]; agonist: 3'3'-cGAMP 10 ug/mL) of the same compound?
A: 0.977 ± 0.059

Q: What about the IRF reporter ([2]; agonist: LPS 0.1 ug/mL) of the same compound?
A: 1.35 ± 0.25

Q: And the IRF reporter ([2]; agonist: MPLA […])?
A: 1.59 ± 0.38

Q: And the viability score [3]?
A: 1.01 (active)

Q: `CSc1nc2ccc(Nc3nc(N4CCCC4)nc(N4CCCC4)n3)cc2s1` was tested. Which NF-kB reporter [1, 4] did it give?
A: 0.838 ± 0.086

Q: What about the NF-kB reporter ([1]; agonist: LPS 0.1 ug/mL) of the same compound?
A: 0.962 ± 0.06

Q: What about the NF-kB reporter ([1]; agonist: MPLA […]) of the same compound?
A: 1.05 ± 0.096

Q: What about the IRF reporter ([2]; agonist: 3'3'-cGAMP 10 ug/mL) of the same compound?
A: 0.906 ± 0.043

Q: And the IRF reporter ([2]; agonist: LPS 0.1 ug/mL)?
A: 1.31 ± 0.13

Q: And the IRF reporter ([2]; agonist: MPLA […])?
A: 1.55 ± 0.15

Q: And the viability score [3]?
A: 1.02 (active)

Q: `O=C(CCCn1nc(-c2ccc(F)cc2)ccc1=O)Nc1ccc(C(F)(F)F)cc1` was tested. Which NF-kB reporter [1, 4] did it give?
A: 0.89 ± 0.097

Q: And the NF-kB reporter ([1]; agonist: LPS 0.1 ug/mL)?
A: 0.97 ± 0.055

Q: What about the NF-kB reporter ([1]; agonist: MPLA […]) of the same compound?
A: 1.05 ± 0.038

Q: What about the IRF reporter ([2]; agonist: 3'3'-cGAMP 10 ug/mL) of the same compound?
A: 0.346 ± 0.038

Q: And the IRF reporter ([2]; agonist: LPS 0.1 ug/mL)?
A: 1.01 ± 0.041

Q: What about the IRF reporter ([2]; agonist: MPLA […]) of the same compound?
A: 0.748 ± 0.15

Q: And the viability score [3]?
A: 0.99 (active)

Q: What does the source list for `O=C1CN(/N=C/c2ccc([N+](=O)[O-])o2)C(=O)N1`?
A: NF-kB reporter [1, 4]: 1.13 ± 0.27; NF-kB reporter ([1]; agonist: LPS 0.1 ug/mL): 1.14 ± 0.087; NF-kB reporter ([1]; agonist: MPLA […]): 0.87 ± 0.068; IRF reporter ([2]; agonist: 3'3'-cGAMP 10 ug/mL): 0.821 ± 0.029; IRF reporter ([2]; agonist: LPS 0.1 ug/mL): 1.21 ± 0.16; IRF reporter ([2]; agonist: MPLA […]): 1.14 ± 0.17; viability score [3]: 0.994 (active)

Q: Which results are given for `C=Cc1c(C)c2cc3nc(cc4[nH]c(cc5nc(cc1[nH]2)C(C)=C5CCC(=O)O)c(CCC(=O)OC)c4C)[C@@]1(C)C3=CC=C(C(=O)OC)C1C(=O)OC` (some centres undefined) [Prestw-1105]?
A: NF-kB reporter [1, 4]: 0.611 ± 0.075; NF-kB reporter ([1]; agonist: LPS 0.1 ug/mL): 0.869 ± 0.069; NF-kB reporter ([1]; agonist: MPLA […]): 1.17 ± 0.16; IRF reporter ([2]; agonist: 3'3'-cGAMP 10 ug/mL): 0.131 ± 0.018; IRF reporter ([2]; agonist: LPS 0.1 ug/mL): 0.642 ± 0.13; IRF reporter ([2]; agonist: MPLA […]): 0.457 ± 0.16; viability score [3]: 0.669 (inactive)

Q: With `Cc1ccc(OCCSc2nc3ccccc3c(=O)[nH]2)cc1C` as the compound, how does the NF-kB reporter [1, 4] read?
A: 0.728 ± 0.2

Q: And the NF-kB reporter ([1]; agonist: LPS 0.1 ug/mL)?
A: 1.11 ± 0.13

Q: What about the NF-kB reporter ([1]; agonist: MPLA […]) of the same compound?
A: 1.02 ± 0.13

Q: And the IRF reporter ([2]; agonist: 3'3'-cGAMP 10 ug/mL)?
A: 0.886 ± 0.025

Q: And the IRF reporter ([2]; agonist: LPS 0.1 ug/mL)?
A: 1.03 ± 0.22

Q: What about the IRF reporter ([2]; agonist: MPLA […]) of the same compound?
A: 1.19 ± 0.24

Q: What about the viability score [3] of the same compound?
A: 0.818 (active)

Q: Which NF-kB reporter [1, 4] does the source give for `O=C(CSc1nc2c(c(=O)n1-c1ccccc1)SCC2)N1CCN(c2ccccc2)CC1` here?
A: 0.985 ± 0.08

Q: And the NF-kB reporter ([1]; agonist: LPS 0.1 ug/mL)?
A: 1.09 ± 0.057

Q: What about the NF-kB reporter ([1]; agonist: MPLA […]) of the same compound?
A: 1.14 ± 0.036

Q: What about the IRF reporter ([2]; agonist: 3'3'-cGAMP 10 ug/mL) of the same compound?
A: 1.15 ± 0.081

Q: What about the IRF reporter ([2]; agonist: LPS 0.1 ug/mL) of the same compound?
A: 0.879 ± 0.046

Q: What about the IRF reporter ([2]; agonist: MPLA […]) of the same compound?
A: 0.953 ± 0.076

Q: And the viability score [3]?
A: 1 (active)

Q: Which results are given for `CCOc1ccccc1OCCCCOc1cccc(C)c1`?
A: NF-kB reporter [1, 4]: 0.871 ± 0.064; NF-kB reporter ([1]; agonist: LPS 0.1 ug/mL): 0.936 ± 0.071; NF-kB reporter ([1]; agonist: MPLA […]): 0.995 ± 0.028; IRF reporter ([2]; agonist: 3'3'-cGAMP 10 ug/mL): 0.996 ± 0.12; IRF reporter ([2]; agonist: LPS 0.1 ug/mL): 0.878 ± 0.13; IRF reporter ([2]; agonist: MPLA […]): 0.96 ± 0.29; viability score [3]: 0.998 (active)

Q: What does the source list for `CN(C)c1nc(CNS(C)(=O)=O)nc(N2CCCCC2)n1`?
A: NF-kB reporter [1, 4]: 1 ± 0.092; NF-kB reporter ([1]; agonist: LPS 0.1 ug/mL): 1.08 ± 0.091; NF-kB reporter ([1]; agonist: MPLA […]): 1.03 ± 0.044; IRF reporter ([2]; agonist: 3'3'-cGAMP 10 ug/mL): 0.991 ± 0.044; IRF reporter ([2]; agonist: LPS 0.1 ug/mL): 1.03 ± 0.071; IRF reporter ([2]; agonist: MPLA […]): 0.965 ± 0.21; viability score [3]: 1 (active)

Q: With `CCn1c(=O)c(-c2ccn[nH]2)cc2c(C)nc(N)nc21` as the compound, how does the NF-kB reporter [1, 4] read?
A: 0.877 ± 0.054

Q: And the NF-kB reporter ([1]; agonist: LPS 0.1 ug/mL)?
A: 1.01 ± 0.093

Q: And the NF-kB reporter ([1]; agonist: MPLA […])?
A: 1.17 ± 0.065

Q: And the IRF reporter ([2]; agonist: 3'3'-cGAMP 10 ug/mL)?
A: 1.01 ± 0.048

Q: What about the IRF reporter ([2]; agonist: LPS 0.1 ug/mL) of the same compound?
A: 1.33 ± 0.23

Q: And the IRF reporter ([2]; agonist: MPLA […])?
A: 1.45 ± 0.53

Q: What about the viability score [3] of the same compound?
A: 1 (active)

Q: How did the NF-kB reporter [1, 4] turn out when `COc1c(-c2ccc3cc(NS(C)(=O)=O)ccc3c2)cc(-n2ccc(=O)[nH]c2=O)cc1C(C)(C)C` was run?
A: 0.43 ± 0.1

Q: What about the NF-kB reporter ([1]; agonist: LPS 0.1 ug/mL) of the same compound?
A: 1.02 ± 0.056

Q: And the NF-kB reporter ([1]; agonist: MPLA […])?
A: 0.827 ± 0.093

Q: What about the IRF reporter ([2]; agonist: 3'3'-cGAMP 10 ug/mL) of the same compound?
A: 0.774 ± 0.043

Q: And the IRF reporter ([2]; agonist: LPS 0.1 ug/mL)?
A: 1.2 ± 0.29

Q: And the IRF reporter ([2]; agonist: MPLA […])?
A: 1.2 ± 0.15

Q: What about the viability score [3] of the same compound?
A: 1.01 (active)

Q: What does the source list for `COC(=O)c1cccc(Nc2nc(C=Cc3ccccc3)nc3ccccc23)c1`?
A: NF-kB reporter [1, 4]: 1.3 ± 0.12; NF-kB reporter ([1]; agonist: LPS 0.1 ug/mL): 1.28 ± 0.1; NF-kB reporter ([1]; agonist: MPLA […]): 5.46 ± 0.19; IRF reporter ([2]; agonist: 3'3'-cGAMP 10 ug/mL): 0.658 ± 0.023; IRF reporter ([2]; agonist: LPS 0.1 ug/mL): 0.945 ± 0.14; IRF reporter ([2]; agonist: MPLA […]): 5.98 ± 0.47; viability score [3]: 0.851 (active)

Q: Which results are given for `COc1c(C)c2c(c(O)c1C/C=C(\C)CCC(=O)O)C(=O)OC2`?
A: NF-kB reporter [1, 4]: 0.602 ± 0.047; NF-kB reporter ([1]; agonist: LPS 0.1 ug/mL): 0.146 ± 0.007; NF-kB reporter ([1]; agonist: MPLA […]): 0.352 ± 0.032; IRF reporter ([2]; agonist: 3'3'-cGAMP 10 ug/mL): 0.453 ± 0.03; IRF reporter ([2]; agonist: LPS 0.1 ug/mL): 1.13 ± 0.066; IRF reporter ([2]; agonist: MPLA […]): 1.31 ± 0.11; viability score [3]: 0.587 (inactive)

Q: How did the NF-kB reporter [1, 4] turn out when `O=C(NCC1(O)CCc2ccccc2C1)Nc1ccccc1C(F)(F)F` (centres undefined) was run?
A: 0.914 ± 0.18

Q: And the NF-kB reporter ([1]; agonist: LPS 0.1 ug/mL)?
A: 1.02 ± 0.11

Q: What about the NF-kB reporter ([1]; agonist: MPLA […]) of the same compound?
A: 1.18 ± 0.074

Q: And the IRF reporter ([2]; agonist: 3'3'-cGAMP 10 ug/mL)?
A: 0.973 ± 0.05

Q: And the IRF reporter ([2]; agonist: LPS 0.1 ug/mL)?
A: 1.17 ± 0.2

Q: And the IRF reporter ([2]; agonist: MPLA […])?
A: 1.31 ± 0.42

Q: And the viability score [3]?
A: 0.908 (active)
